Out of some 360,000 compounds screened, about 11,000 (3.1%) were called active. Inconclusive results (about 2%) are left out. Cut-off read from the data, not from the text of the source: active = fluorescence intensity above about 16000; inconclusive = no clear call, values can overlap the other calls; inactive = below that. The entries come from a sample that favours actives as a whole.

This assay is described as follows: counter-screen for toxin protease inhibitors: compound fluorescence, primary screen, artefact control for toxin protease inhibitor project, biochemical, multiplex microsphere, HTS (AID 624483). The note with it: compound autofluorescence counterscreen, microsphere flow cytometry; hits give high values.
Take `O=C1Nc2c(Br)cc(Br)cc2C1(O)N1CCOCC1` (centres undefined): the fluorescence intensity was 4310 (inactive). The value for `Cc1cc(Br)ccc1SCC(=O)OCC(=O)NCc1ccc2c(c1)OCO2` was 2190 (inactive); that for `O=C(OCc1cn(-c2ccc(Cl)c(Cl)c2)nn1)c1ccccc1Cl` was 23100 (active). The value for `CCC1(C)N(O)C(C)(C)C(c2ccc(OC)cc2)=[N+]1[O-]` (centres undefined) was 5620 (inactive); that for `CC1(C)C(=O)C2(CCCCC2)C(=O)OC1c1cccs1` (centres undefined) was 20700 (active); that for `COc1ccc(-c2ccc(C(=O)NC(C)C)c3occc23)c(C)c1` was 3110 (inactive). The value for `CCCc1nc2oc3c(=O)[nH]cnc3c2c2c1COC(C)(C)C2` was 3850 (inactive); that for `CC(O)(c1cccc(F)c1)c1nc(-c2ccc3c(c2)OCO3)cs1` (centres undefined) was 3850 (inactive). Take `CC[C@]12c3[nH]c4cc(CCC(=O)N(C)C)ccc4c3CCN1C(=O)[C@@H](CC(=O)NCCCn1ccnc1)C[C@@H]2C(=O)N1CCN(C(=O)C2CC2)CC1`: the fluorescence intensity is 3900 (inactive). Then `CS(=O)(=O)N(CC(=O)N1CCN(Cc2ccccc2)CC1)c1ccc2c(c1)OCCO2`, with 23300 (active); and `Cc1noc(C)c1CSc1nnc2ccc3ccccc3n12`, with 23000 (active); and `COCCNc1nc(NCc2ccc(NC(C)=O)cc2)c2sccc2n1`, with 3410 (inactive). As to `CCN(c1ccccc1)S(=O)(=O)c1ccc(C(=O)Nc2ccccc2OC)cc1`, the fluorescence intensity is 3100 (inactive). The value for `C=CCNC(=O)CC12CC3CC(C1)CC(CC(=O)NCC=C)(C3)C2` was 4730 (inactive); that for `C/C(=N\c1nc2ccccc2n1C)c1cc(Cl)ccc1O` was 3250 (inactive).

`CCOC(=O)C1=CN(Cc2ccc(Br)cc2)S(=O)(=O)N(C)C1C` (centres undefined): the fluorescence intensity is 2790 (inactive). Then `COC(=O)c1ccc(CSc2nc3cc(Cl)ccc3o2)cc1`, with 22300 (active); and `COc1cccc(-c2nc3ccc(N4CCN(C)CC4)cc3[nH]2)c1`, with 3340 (inactive); and `COc1ccccc1C1CC(=O)n2c(nc(-c3ccccc3)c2-c2ccccc2)S1` (centres undefined), with 1950 (inactive). Take `Cc1ccc(CCNC(=O)C2CCN(S(=O)(=O)N3CCCC3)CC2)cc1`: the fluorescence intensity was 9470 (inactive).

Take `Cn1c(=O)oc2cc(S(=O)(=O)NCCC(=O)NCc3ccccc3Cl)ccc21`: the fluorescence intensity was 4110 (inactive). `CN(C(=O)CN1CCN(c2cc(-c3ccc(OCc4ccccc4)cc3)ncn2)CC1)c1ccccc1`: the fluorescence intensity is 2960 (inactive). In the case of `COc1ccc(-n2nnnc2SCc2nc(N)nc(N3CCOCC3)n2)cc1`, the fluorescence intensity was 2520 (inactive). In the case of `CSc1ccc(CNC(=O)C2(C)CCCN2C)cc1` (centres undefined), the fluorescence intensity was 3920 (inactive). Take `COc1ccc(CNC(=O)c2ccc(-c3cccnc3)c3ccoc23)cc1OC`: the fluorescence intensity is 3080 (inactive). The value for `O=C(CN1CCOCC1)N/N=C/c1ccc(-c2ccc(Br)cc2)o1` was 6290 (inactive); that for `CCC1(C)Cc2c(sc3[nH]c(=S)n(Cc4ccccc4)c(=O)c23)CO1` (centres undefined) was 2880 (inactive).

For `Nc1scc[n+]1Cc1cccc2cccnc12`, the fluorescence intensity is 3430 (inactive). Then `O=C1NC[C@H](CCCCN2C[C@H](Cc3ccc(O)cc3)N(CCc3ccccc3)C(=O)C2=O)N(CCc2ccccc2)C1=O`, with 5840 (inactive); and `Cc1ccc(S(=O)(=O)N2CCN(C(=O)CCC(=O)NC3CCCc4ccccc43)CC2)cc1` (centres undefined), with 7770 (inactive); and `CC(OC(=O)CN1C(=O)C2CCCCC2C1=O)C(=O)Nc1ncc(Cl)cc1Cl` (centres undefined), with 23500 (active). With `Cc1ccc(N2CCN(/N=C/c3cccs3)CC2)cc1`, the fluorescence intensity is 15100 (inactive). The value for `CC(C)NC(=O)C1(C)CCCCN1Cc1cccc(C(F)(F)F)c1` (centres undefined) was 3020 (inactive); that for `Cc1cccc(CCNS(=O)(=O)c2ccc3c(c2)NC(=O)CO3)c1` was 6090 (inactive); that for `COc1cc(OC)cc(-c2nc3nc(C)c(CCC(=O)NCc4ccco4)c(C)n3n2)c1` was 21000 (active). Then `OC(c1cc(Cl)cc(Cl)c1)c1ncc(-c2ccccc2C(F)(F)F)[nH]1` (centres undefined), with 2910 (inactive); and `O=C(Nc1ccc(C(=O)N2CCOCC2)cc1)Nc1cccc(C(F)(F)F)c1`, with 6040 (inactive); and `COCCNC(=O)c1cc2c(Br)ccc(Br)c2nc1N`, with 4280 (inactive). Then `Cc1ccc(-c2cnc(C(O)c3cccc(C)c3C)[nH]2)cc1` (centres undefined), with 3860 (inactive); and `CSc1ccc(/C=N/NC(=O)c2cccc(Cl)c2)cc1`, with 2570 (inactive); and `O=C(Cc1ccc(-n2c(=O)c3sccc3n(Cc3ccc(F)cc3)c2=O)cc1)NCc1ccco1`, with 5860 (inactive).

Take `CCOc1ccc2sc(NS(=O)(=O)c3ccc(N)cc3)nc2c1`: the fluorescence intensity was 3350 (inactive).

For `CCC(C)N(C)C1CCN(C(=S)Nc2ccc(OC)cc2)CC1` (centres undefined), the fluorescence intensity is 4340 (inactive). The value for `Cc1ccc(C(=O)O)c(NC=O)c1OCc1ccccc1` was 4160 (inactive). The value for `COc1ccc(C2=NOC(C(=O)NCc3ccco3)C2)cc1OC` (centres undefined) was 21200 (active). The value for `Cc1cc(C)c(S(=O)(=O)NCC2CCC(C(=O)NCc3ccc4c(c3)OCO4)CC2)c(C)c1` (centres undefined) was 8390 (inactive); that for `CCCNC(=O)CSc1nc(Cc2ccccc2)nc2ccccc12` was 2990 (inactive); that for `COC1=CC(=O)OC(c2ccc(OC)cc2)C1` (centres undefined) was 3440 (inactive). With `CC1CC(C)CN(C(=O)CSc2nnc(CSc3ncccn3)n2C)C1` (centres undefined), the fluorescence intensity is 4260 (inactive). `CC(C)CN(C(=O)Cn1c(=O)cnc2ccccc21)C1CCS(=O)(=O)C1` (centres undefined): the fluorescence intensity was 7550 (inactive). The value for `Cc1ccc(S(=O)(=O)NCCNC(C)c2ccc(Br)cc2)cc1` (centres undefined) was 3800 (inactive); that for `C(=C\c1ccccc1)/CSc1nnc(-c2cccnc2)n1Cc1ccco1` was 23400 (active). The value for `Cc1ccc(-n2c(O)c(C=NCC3CCCO3)c(=O)[nH]c2=O)c(C)c1` (centres undefined) was 6540 (inactive); that for `CCCCCCN1CCN(C2CN(Cc3cn(Cc4ccc(F)cc4)nn3)S(=O)(=O)C2)CC1` (centres undefined) was 6160 (inactive); that for `O=C(O)c1ccccc1Cc1ccc(F)c2ccccc12` was 3460 (inactive). As to `CCC(c1nnnn1-c1ccc2c(c1)OCCO2)N1CCN(c2ccc(C(F)(F)F)cn2)CC1` (centres undefined), the fluorescence intensity was 5170 (inactive). The value for `O=C1NC[C@H](CCCCN2CCN(CCc3ccccc3)C(=O)C2=O)N(CC2CCCCC2)C1=O` was 5200 (inactive); that for `CC1(C(=O)NS(=O)(=O)c2ccc(Cl)cc2)CCN1C(=O)CC1CCCC1` (centres undefined) was 3020 (inactive); that for `O=C(c1ccc(C(F)(F)F)cc1)N1CCC(=O)N([C@H](COCc2ccccc2)Cc2ccccc2)CC1` was 5850 (inactive). With `CN(CC(=O)NC1CCN(Cc2ccccc2)CC1)S(=O)(=O)c1ccc(Cl)s1`, the fluorescence intensity was 4220 (inactive). Then `COC(=O)C1C(=O)NCC1c1ccc(C)cc1` (centres undefined), with 15900 (inactive); and `O=C(Nc1cccc2cccnc12)c1ccc2sc([C@H]3C[C@H](O)[C@@H](CO)O3)nc2c1`, with 3070 (inactive). Regarding `COc1ccccc1C(=O)C(O)c1ccccc1OC` (centres undefined), the fluorescence intensity was 20300 (active).

As to `S=c1[nH]nc(CSCc2ccc(Cl)cc2Cl)n1-c1ccccc1`, the fluorescence intensity was 22300 (active). With `CCOC(=O)N1CCC(O)(c2cc(C)c(C)cc2C)CC1`, the fluorescence intensity is 23000 (active). With `CCC1=C(C(=O)OC)C(c2cc(OC)ccc2OC)C(C#N)=C(N)O1` (centres undefined), the fluorescence intensity is 21500 (active).

Consider `CCCC(C)n1[nH]c(=O)c2c1NC(=O)CSC2c1ccc(OC)c(OC)c1` (centres undefined), for which the fluorescence intensity was 20600 (active). The value for `CC(=O)OCC(C)n1c(=O)c2ccccc2n1C(C)=O` (centres undefined) was 6200 (inactive); that for `Cc1ccc(CN(CC(=O)NC2CCCCC2)C(=O)c2csnn2)cc1` was 5650 (inactive). As for `O=C(Nc1ccccc1N1CCN(C(=O)c2ccccc2)CC1)c1ccc2c(c1)OCO2`, the fluorescence intensity is 23400 (active).

Take `CSc1ccc(CN2CCC2(C)C(=O)NCc2ccccc2Br)cc1` (centres undefined): the fluorescence intensity is 3880 (inactive). Then `Cc1ccc(S(=O)(=O)C2(S(=O)(=O)c3ccc(C)cc3)CCCC2)cc1`, with 6800 (inactive); and `CC1(C)CC(=O)C=C(NCCCN2CCCC2=O)C1`, with 10600 (inactive); and `CS(=O)(=O)N1CCCCC1c1cc(C(=O)NCc2ccccc2)no1` (centres undefined), with 2870 (inactive).

On to `CCN(CC)c1ccc(NC(=O)CCc2nnc3ccc(N4CCCCC4)nn23)c(C)c1`, for which the fluorescence intensity was 4470 (inactive). Then `OC[C@@H]1CN(Cc2ccc(F)cc2)C[C@H](n2cnc3c(NC4CCCC4)ncnc32)O1`, with 3760 (inactive); and `CCN(C(=O)CSc1nnnn1-c1ccccc1OC)C1CCS(=O)(=O)C1` (centres undefined), with 5910 (inactive). As to `Cc1ccc(S(=O)(=O)NCCC(c2ccccc2)c2ccccc2)cc1C(=O)O`, the fluorescence intensity is 3790 (inactive). Then `c1ccc2c(c1)C(=NC1CCCCC1)NC2=NC1CCCCC1`, with 8360 (inactive); and `O=C(CCCn1c(SCC(=O)c2ccccc2)nc2ccccc2c1=O)NCC1CCCO1` (centres undefined), with 23800 (active); and `Cc1ccc(S(=O)(=O)N2CCN(C(=O)Cc3sc(C)nc3-c3ccc(F)cc3)CC2)c(C)c1`, with 5210 (inactive).

Take `O=C(c1ccc2c(c1)N(Cc1ccc(F)cc1)C(=O)CS2)N1CCOCC1`: the fluorescence intensity was 23800 (active). Regarding `O=c1c2ccccc2nc(N/N=C/c2ccccc2)n1O`, the fluorescence intensity was 24900 (active). For the molecule `O=C(CSc1nnc(Cn2cnc3ccccc32)o1)c1ccccc1`, the fluorescence intensity was 4020 (inactive).

Take `CCc1nc2c(OCc3ccc(Cl)cc3Cl)cccn2c1N(C)C(=O)C(C)C`: the fluorescence intensity is 4460 (inactive). With `O=C(Nc1ccccc1C(=O)O)c1ccc(N2C(=O)C3CC=CCC3C2=O)cc1` (centres undefined), the fluorescence intensity is 4170 (inactive).

As to `COc1ccc(CN(Cc2ccco2)S(=O)(=O)c2ccc(S(=O)(=O)N3CCCC3)cc2)cc1`, the fluorescence intensity was 23600 (active). On to `C[C@H](NC(=O)C1CCN(S(=O)(=O)c2ccccc2)CC1)C(=O)NCc1ccccc1`, for which the fluorescence intensity is 5500 (inactive).

As for `COc1cccc(C2/C(=C(/O)c3ccc(F)cc3)C(=O)C(=O)N2CCN(C)C)c1` (centres undefined), the fluorescence intensity is 4550 (inactive). The value for `CC(=O)Nc1cc(C(=O)O)ccc1S(=O)(=O)c1ccc(Cl)cc1` was 22400 (active); that for `CC(=O)NN=C(C)c1ccc(NC(=O)C2CC2)cc1` was 3420 (inactive); that for `Cn1c(NCc2cccnc2)nc2cc(-c3ccc(F)cc3)sc2c1=O` was 2810 (inactive). For `Cc1nc2c(-c3ccc(F)cc3)c(C)nn2c(C)c1CCC(=O)NCc1ccco1`, the fluorescence intensity is 5410 (inactive). As for `Cc1[nH]c2ccccc2c1CCN(Cc1cccs1)C(=S)NC(C)(C)C`, the fluorescence intensity is 4220 (inactive).
